This is an account of results in PubChem BioAssay.

The structures appear in SMILES notation. Activity calls are given as the source filed them.
Further: test concentration not given here.

One test is described as follows: S. cerevisiae RM11-1a growth modifiers, primary screen, strain RM11-1a, OD600, basal, 24 h (AID 1177).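 Further: cultures grown under basal conditions with no added stressor.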 To be noted: OD600, 24 h, higher = more signal, called active from +8 up or from −8 down.
As for `COc1ccc(C#Cc2ccc3c(c2)[C@]2(C(=O)N3)[C@H](c3ccccc3OCCO)N3[C@H](c4ccccc4)[C@H](c4ccccc4)OC(=O)[C@H]3[C@@H]2C(=O)Nc2nc3ccccc3s2)cc1`, the z-score is 2.93 (inactive). Regarding `O=C(CS)NCCCCCCNC(=O)[C@@H]1C[C@@H]2C(=O)N[C@@H](Cc3ccccc3)C(=O)N2[C@@H]1c1cccc(OCCO)c1`, the z-score was 0.0598 (inactive).

As to `CC(C)N1C(=O)c2ccccc2[C@](C)(C(=O)NCCN2CCOCC2)[C@@H]1c1ccc(CO)cc1`, the z-score was 1.41 (inactive). `CCCC=C(CCC)[C@@H](NC(=O)c1cccs1)c1ccc(C(F)(F)F)cc1`: the z-score was 0.196 (inactive). Still for that read-out and setting: the value for `C[N+](C)(C)CCCCNC(=O)[C@@H]1C[C@@H]2C(=O)N[C@@H](Cc3ccccc3)C(=O)N2[C@@H]1c1cccc(OCCO)c1` was 0.145 (inactive); that for `Cc1ccc(S[C@]2(C(=O)NC3CC3)CC(=O)N(Cc3ccccc3)[C@@H]2c2ccc(CO)cc2I)cc1` was -1.46 (inactive). On the same count and under the same terms, as for `CCOC(=O)C1=C[C@@H](C(C)(C)C)N(S(=O)(=O)c2ccc(C)cc2)[C@H]1c1ccc(F)cc1`, the figure is 1.78 (inactive); as for `COc1ccc(C(O)C2C=CC3C(=O)N(Cc4ccccc4)C(=O)C3N2n2cnnc2)cc1OCc1ccccc1` (centres undefined), -0.271 (inactive).

Consider `CC1CC/C=C\[C@H]2OC34C=CCN(C(C)(C)C)C(=O)[C@H]3N(CCO)C(=O)[C@@H]4C2C(=O)O1` (some centres undefined), for which the z-score was -0.546 (inactive).

The next test is described as follows: E. coli acrAB mutant growth effects, primary screen, E. coli filamentation inducers, strain DRC39, OD650, 24 h (AID 1178).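 Further: growth measured as culture turbidity by optical density at 650 nm.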 To be noted: higher = more signal, called active from +8 up or from −8 down.
Consider `CC(=O)NCCCC[C@@H]1NC(=O)[C@@H]2C[C@H](C(=O)NCCCCCNC(=O)CS)[C@H](c3cccc(OCCO)c3)N2C1=O`, for which the z-score was 0.295 (inactive). The same measure, in the same setting: as for `COc1ccccc1CN1C(=O)c2ccccc2[C@@]2(Cc3ccccc3N(CC(C)C)C2=O)[C@@H]1c1ccc(CO)cc1`, the figure is -0.169 (inactive); as for `CC(CO)N1C(=O)[C@@H]2C3C(=O)OCCC/C=C\[C@H]3OC23C=CCN(C(C)(C)C)C(=O)[C@@H]13` (some centres undefined), 0.855 (inactive). Same read-out and setting: the value for `CC1(C)[C@@H]2CC(C(O)C3C=CC4C(=O)N(Cc5ccccc5)C(=O)C4N3n3cnnc3)=C[C@H]1C2` (some centres undefined) was -0.539 (inactive); that for `O=C1C[C@@](C(=O)NC2CC2)(c2ccc([N+](=O)[O-])cc2)[C@@H](c2ccc(CO)cc2I)N1C1CCCCC1` was 0.149 (inactive). Same read-out and setting: as for `NC(=O)NCC#Cc1ccc2c(c1)[C@]1(C(=O)N2)[C@H](C(=O)Nc2nc3ccccc3s2)[C@H]2C(=O)O[C@H](c3ccccc3)[C@H](c3ccccc3)N2[C@@H]1c1ccccc1OCCO`, the figure is -0.846 (inactive). In the case of `O=C1c2ccccc2[C@](Cc2ccccc2I)(C(=O)NCC(F)(F)F)[C@H](c2ccc(CO)cc2)N1Cc1ccccc1Cl`, the z-score was 0.489 (inactive). Still for that read-out and setting: the value for `CCC[C@@H]1C[C@@]1(CCC)[C@@H](NS(=O)(=O)c1cccc2cccnc12)c1ccc(Cl)cc1` was -0.251 (inactive); that for `CCCC[C@@H]1C[C@H]1[C@@H](NC(=O)c1ccco1)c1ccc(-c2ccccc2)cc1` was -1.05 (inactive); that for `Cc1ccc(S[C@]2(C(=O)NCCCN(C)C)CC(=O)N(Cc3cc(C(F)(F)F)cc(C(F)(F)F)c3)[C@@H]2c2ccc(CO)cc2)cc1` was 0.0957 (inactive). `C=C[C@@H](COC(=O)OC(C)(C)C)N(Cc1ccc(OC)cc1)S(=O)(=O)c1ccc(Br)cc1`: the z-score is -0.807 (inactive). In the case of `COCCOC(=O)N1C(=O)[C@@]2(c3cc(C#CCC(C(=O)OC)C(=O)OC)ccc31)[C@H](C(=O)N1CCN(c3ncccn3)CC1)[C@H]1C(=O)O[C@H](c3ccccc3)[C@H](c3ccccc3)N1[C@@H]2c1ccccc1OCCO`, the z-score is 0.284 (inactive). Consider `CN1C(=O)C2C=CC(C(O)c3ccccc3)N(N(c3ccccc3)c3ccccc3)C2C1=O` (centres undefined), for which the z-score is -0.854 (inactive). The same measure, in the same setting: the value for `COc1ccc([Si](C)(C)[C@H]2[C@H](CC(=O)N3Cc4ccccc4C[C@H]3CO)O[C@@]3(C(=O)N(Cc4cccc(N5CCC5=O)c4)c4ccccc43)[C@@H]2C)cc1` was 0.675 (inactive). Still for that read-out and setting: as for `C=CCC(OC(C)=O)[C@@H]1[C@@H](N(Cc2ccc(-c3cccc(C(F)(F)F)c3)o2)C(=O)c2ccc(C)cc2)c2cc(OCCCO)ccc2N1C(=O)Cc1ccc2ccccc2c1` (some centres undefined), the figure is -0.333 (inactive); as for `Oc1ccc2cc[n+](Cc3sc4ccccc4c3Cl)cc2c1`, -0.257 (inactive); as for `COC(=O)C(CC#Cc1ccc2c(c1)[C@]1(C(=O)N2)[C@H](c2ccc(OCCO)cc2)N2[C@H](c3ccccc3)[C@H](c3ccccc3)OC(=O)[C@H]2[C@@H]1C(=O)N1CCc2cc(OC)c(OC)cc2C1)C(=O)OC`, 0.242 (inactive).

As to `COc1ccc(CCNC(=O)[C@@]2(Sc3ccc(C)cc3)CC(=O)N(C(C)C)[C@@H]2c2ccc(CO)cc2I)cc1`, the z-score is -0.246 (inactive). Same read-out and setting: as for `CN(C)CCCC[C@@H]1NC(=O)[C@@H]2C[C@H](C(=O)NCCCCCCN)[C@H](c3cccc(OCCO)c3)N2C1=O`, the figure is -0.459 (inactive); as for `C=CCN1C(=O)[C@]2(O[C@H](CCn3cc([C@H](O)c4ccccc4)nn3)[C@@H]([Si](C)(C)c3ccc(OC)cc3)[C@@H]2C)c2ccccc21`, 0.617 (inactive). On the same count and under the same terms, as for `COC(=O)C(CC#Cc1ccc2c(c1)[C@]1(C(=O)N2)[C@H](C(=O)Nc2nc3ccccc3s2)[C@H]2C(=O)O[C@H](c3ccccc3)[C@H](c3ccccc3)N2[C@@H]1c1ccc(O)cc1)C(=O)OC`, the figure is -0.0857 (inactive); as for `COc1cc2c(cc1O)C(c1cccs1)N(C)CC2` (centres undefined), 0.34 (inactive); as for `C=CC[C@]1(C(=O)NCc2ccccc2)N=C(c2ccc(OCCCO)cc2)O[C@H]1c1ccccc1N=[N+]=[N-]`, 0.498 (inactive). On the same count and under the same terms, the value for `O=C(c1ccccc1)N1Cc2ccccc2C[C@@]2(COC(c3ccc(OCCCO)cc3)=N2)C1=O` was -0.0674 (inactive); that for `C=C[C@H](C)[C@@H](OC(=O)Nc1ccc(OC)cc1)c1ccc(O)c2ccccc12` was 1.42 (inactive); that for `CCC(CC)C(O)C1C=CC2C(=O)NC(=O)C2N1Nc1ccc(Cl)cc1Cl` (centres undefined) was -0.682 (inactive). Consider `COc1ccc(C#Cc2ccc3c(c2)[C@]2(C(=O)N3)[C@H](c3ccccc3OCCO)N3[C@H](c4ccccc4)[C@H](c4ccccc4)OC(=O)[C@H]3[C@@H]2C(=O)Nc2nc3ccccc3s2)cc1`, for which the z-score is 0.0225 (inactive). Consider `O=C(CS)NCCCCCCNC(=O)[C@@H]1C[C@@H]2C(=O)N[C@@H](Cc3ccccc3)C(=O)N2[C@@H]1c1cccc(OCCO)c1`, for which the z-score is 0.051 (inactive). The same measure, in the same setting: the value for `CC(C)N1C(=O)c2ccccc2[C@](C)(C(=O)NCCN2CCOCC2)[C@@H]1c1ccc(CO)cc1` was -0.0268 (inactive); that for `CCCC=C(CCC)[C@@H](NC(=O)c1cccs1)c1ccc(C(F)(F)F)cc1` was 0.224 (inactive); that for `C[N+](C)(C)CCCCNC(=O)[C@@H]1C[C@@H]2C(=O)N[C@@H](Cc3ccccc3)C(=O)N2[C@@H]1c1cccc(OCCO)c1` was 0.994 (inactive). Regarding `Cc1ccc(S[C@]2(C(=O)NC3CC3)CC(=O)N(Cc3ccccc3)[C@@H]2c2ccc(CO)cc2I)cc1`, the z-score is 0.714 (inactive). Still for that read-out and setting: as for `CCOC(=O)C1=C[C@@H](C(C)(C)C)N(S(=O)(=O)c2ccc(C)cc2)[C@H]1c1ccc(F)cc1`, the figure is -0.731 (inactive); as for `COc1ccc(C(O)C2C=CC3C(=O)N(Cc4ccccc4)C(=O)C3N2n2cnnc2)cc1OCc1ccccc1` (centres undefined), 1.31 (inactive). Still for that read-out and setting: the value for `CC1CC/C=C\[C@H]2OC34C=CCN(C(C)(C)C)C(=O)[C@H]3N(CCO)C(=O)[C@@H]4C2C(=O)O1` (some centres undefined) was -0.344 (inactive).
